Source: PubChem
IDE exosite FP – exo-site inhibitors of human IDE, primary screen, biochemical, fluorescence anisotropy, probe displacement | Insulin-degrading enzyme (Homo sapiens), P14735 | purified IDE, FL-6b probe fluorescence polarization; stronger effect = lower value | 6.3% of 17,000 active | z-score at 20 µM | AID 1259349, 2017;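 active means z-score of -3 or lower, meaning strong loss of probe binding signal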;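 further: His-tagged human IDE residues 42-1019 made in E. coli with 30 nM FL-6b probe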
Active calls of the source: *. The full list was thinned out, with hits kept by preference.

SMILES	IDE exosite FP
CCC(=O)N1CC(=O)N2[C@H](CO)[C@@H](c3ccc(C#Cc4cccc(OC)c4)cc3)[C@H]2C1	-4.2*
CC(C)NC(=O)N[C@H]1CC[C@H](CC(=O)NCCCN(C)C)O[C@@H]1CO	1.7
O=C(C[C@H]1C=C[C@H](NC(=O)CCN2CCCCC2)[C@H](CO)O1)Nc1nccs1	-1.3
C[C@H]1COCc2cnnn2CC[C@@H](Cc2ccccc2)C(=O)N1	-0.73
C[C@H](CO)N1C[C@H](C)[C@@H](CN(C)C(=O)Cc2ccccc2)OCCCC[C@H](C)Oc2ccc(NS(C)(=O)=O)cc2C1=O	0.25
CCCNC(=O)N1CC(=O)N2[C@H](CO)[C@@H](c3ccc(C#Cc4ccccc4)cc3)[C@@H]2C1	-6.9*
O=C(C1CCC1)N1CC(=O)N2[C@H](CO)[C@@H](c3ccc(-c4ccccc4F)cc3)[C@H]2C1	2.4
CN(C)CC#Cc1ccc([C@@H]2[C@H]3CN(C(=O)CN(C)C)CCCCN3[C@H]2CO)cc1	1.7
CC(C)NC(=O)N1CCCCN2[C@H](C1)[C@@H](c1ccc(C#C[C@@H](C)O)cc1)[C@@H]2CO	0.85
CNC[C@@H]1Oc2cc(C3=CCCC3)ccc2S(=O)(=O)N([C@@H](C)CO)C[C@H]1C	-0.89
CC(C)C#Cc1ccc([C@@H]2[C@@H](CO)N3CCCCN(C(=O)NC(C)C)C[C@@H]23)cc1	1.1
CCS(=O)(=O)N1CC(=O)N2[C@@H](CO)[C@H](c3ccc(-c4ccccc4F)cc3)[C@@H]2C1	2.2
OC[C@@H]1[C@@H](c2ccc(Br)cc2)[C@H]2CN(Cc3cncnc3)CCCCN12	0.52
O=C(c1cccnc1)N1CCCCN2[C@H](CO)[C@@H](c3ccc(C#Cc4ccccn4)cc3)[C@H]2C1	-4.7*
CC(C)CC#Cc1ccc([C@H]2[C@@H](CO)N3C(=O)CN(C(=O)NC4CCCCC4)C[C@@H]23)cc1	-0.6
COc1ccc(C#Cc2ccc([C@@H]3[C@@H](CO)N4CCCCN(C)C[C@H]34)cc2)cc1	0.27
CN1CCCCN2[C@H](C1)[C@H](c1ccc(C#Cc3ccccc3F)cc1)[C@@H]2CO	-3.9*
O=C(NC[C@H]1N[C@@H](CO)[C@H]1c1ccc(-c2ccccc2)cc1)c1ccccc1F	1.1
Cc1ccc(-c2ccc([C@@H]3[C@@H](CO)N4C(=O)CN(S(=O)(=O)c5cccc(F)c5)C[C@H]34)cc2)cc1	1.6
O=C(c1cccnc1)N1CC(=O)N2[C@@H](CO)[C@H](c3ccc(-c4ccc(F)cc4)cc3)[C@@H]2C1	2.7
O=C(NC1CCCCC1)N1CC(=O)N2[C@H](CO)[C@H](c3ccc(-c4cccc(F)c4)cc3)[C@@H]2C1	-0.028
C[C@H](NC(=O)C[C@@H]1CC[C@H]2[C@@H](COC[C@H](O)CN2C(=O)Nc2cccc(Cl)c2)O1)c1ccccc1	1.4
O=C(C1CCCCC1)N1CC(=O)N2[C@H](CO)[C@@H](c3ccc(-c4ccccc4F)cc3)[C@H]2C1	-0.66
O=C(NCc1ccc(F)cc1)[C@H]1[C@H](CO)[C@H]2Cn3c(cccc3=O)[C@H]2N1C(=O)c1cccnc1	-0.14
CCCC#Cc1ccc([C@H]2[C@@H](C#N)N(C(=O)C3CC3)[C@H]2CO)cc1	-1
SMILES	IDE exosite FP
COCC(=O)N1CCCCN2[C@H](C1)[C@H](c1ccc(C#Cc3ccccc3)cc1)[C@@H]2CO	-10*
O=C(c1ccccc1F)N1CC(=O)N2[C@@H](CO)[C@H](c3ccc(C#Cc4ccccc4)cc3)[C@@H]2C1	-3.5*
CN1C(=O)c2cc(NS(C)(=O)=O)ccc2OC[C@H]2O[C@H](CC(=O)N3CCOCC3)CC[C@H]21	-1
O=C(C1CCOCC1)N1CC(=O)N2[C@H](CO)[C@@H](c3ccc(Br)cc3)[C@H]2C1	0.54
O=C(Nc1ccc2c(c1)[C@H]1C[C@@H](CC(=O)N3CCOCC3)O[C@@H](CO)[C@H]1O2)Nc1ccccc1F	-0.81
O=C(C1CC1)N1CC(=O)N2[C@H](CO)[C@H](c3ccc(C#Cc4cccc(F)c4)cc3)[C@@H]2C1	-4.2*
COCC#Cc1ccc([C@@H]2[C@@H](C#N)N(C(=O)NC3CCCC3)[C@@H]2CO)cc1	0.24
Cc1ccc(-c2ccc([C@@H]3[C@@H](CO)N4C(=O)CN(C(=O)Nc5cccc(F)c5)C[C@H]34)cc2)cc1	3.8
CS(=O)(=O)N1CC(=O)N2[C@H](CO)[C@@H](c3ccc(C#Cc4ccccc4)cc3)[C@@H]2C1	2.4
COc1cccc(-c2ccc([C@H]3[C@H](C#N)N(C(=O)Cc4ccncc4)[C@H]3CO)cc2)c1	-2.7
COc1cccc(-c2ccc([C@H]3[C@@H](CO)N4CCCCN(Cc5cncnc5)C[C@@H]34)cc2)c1	-2.7
COc1ccccc1-c1ccccc1[C@@H]1[C@H](C#N)N(C(=O)C2CCOCC2)[C@H]1CO	-1.7
O=C(c1ccc(F)cc1)N1CC(=O)N2[C@@H](CO)[C@@H](c3ccc(-c4ccccc4F)cc3)[C@@H]2C1	-0.78
C/C=C/c1ccc([C@@H]2[C@H](CO)N3CCCCN(C(=O)CN(C)C)C[C@@H]23)cc1	3.9
CCCNC(=O)N1[C@@H]2CNC[C@H]1C2c1ccc(-c2ccc(C#N)cc2)cc1 (stereo partly specified)	6.5
CC(C)NC(=O)N1[C@@H](C#N)[C@H](c2ccc(C#CC3CCCCC3)cc2)[C@@H]1CO	4.1
O=C(C[C@H]1CC[C@H]2[C@@H](COC[C@@H](O)CN2S(=O)(=O)c2cccc(Cl)c2)O1)NC1Cc2ccccc2C1	-0.31
COc1ccccc1NC(=O)N1C[C@H](O)COC[C@@H]2O[C@H](CC(=O)NCCc3ccncc3)CC[C@H]21	-0.079
Cc1ccccc1-c1ccc([C@H]2[C@@H](CO)N3CCCCN(C(=O)c4cccnc4)C[C@H]23)cc1	-16*
COc1cccc(-c2ccc([C@@H]3[C@@H](CO)N4C(=O)CN(C(=O)NC(C)C)C[C@@H]34)cc2)c1	-14*
C/C=C/c1ccc([C@@H]2[C@@H](CO)N3CCCCN(S(=O)(=O)c4cccc(C)c4)C[C@@H]23)cc1	3.5
CCCC#Cc1ccc([C@@H]2[C@H](CO)N3CCCCN(S(C)(=O)=O)C[C@@H]23)cc1	-1.6
CCCC#Cc1ccc([C@@H]2[C@H]3CN(C(=O)Cc4cccnc4)CC(=O)N3[C@H]2CO)cc1	-4.3*
CCCN(C)C[C@H]1OCc2ccccc2-c2ccccc2C(=O)N([C@@H](C)CO)C[C@H]1C	-0.18
OC[C@H]1[C@@H](c2ccc(-c3ccccc3F)cc2)[C@@H]2CN(Cc3cncnc3)CCCCN12	-2.7
CCN1[C@@H]2Cn3c(ccc(-c4ccccc4OC)c3=O)[C@H]1[C@@H](C(=O)NCc1ccccn1)[C@@H]2CO	0.42
COc1ccc(C#Cc2ccc([C@@H]3[C@H](CO)N4C(=O)CN(C(=O)C5CCOCC5)C[C@@H]34)cc2)cc1	3.3
C/C=C/c1ccc([C@@H]2[C@@H](CO)N3C(=O)CN(C(=O)NC4CCCC4)C[C@@H]23)cc1	-3.2*
CO[C@H](C(=O)N(C)C[C@@H]1OCc2ccccc2-c2ccccc2C(=O)N([C@H](C)CO)C[C@H]1C)c1ccccc1	0.23
COc1ccc(C#Cc2ccc([C@@H]3[C@@H](CO)N4C(=O)CN(C(=O)c5ccncc5)C[C@H]34)cc2)cc1	3.3
